Bioassay records (PubChem)
Rab9 prom act – Rab9 promoter activation | AID 485297 | Huh7 Rab9 promoter-luciferase reporter, luminescence, 24 h | Potency, µM (titrated, usually from 9.22 µM), for inactives: top-dose activation, negative = inhibition, most hits filed as activators | 320,000 tested, 2.8% active; also: % of control where 0% means no effect; nearly all actives have a fitted effect of over 60% in size
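Measured in stably transfected Huh7 cells bearing a Rab9 promoter–luciferase construct: 24 h compound treatment at 37 °C, followed by luminescence detection.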
ELG1 genotox – inducers of genotoxicity in HEK293T ELG1-luciferase cells. 330,000 tested, 1.3% active. Potency, µM (highest dose often 46 µM), inactives show at the highest dose activity change, positive = activation, hits mostly activators. HEK293T ELG1-luciferase reporter, luminescence, 16 h; also: % of control where 0% means no effect; nearly all actives have a fitted effect of over 60% in size
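Screening used a luciferase reporter fused to human ELG1 in HEK293T cells. Luminescence was read on a CCD plate imager after 16 hr exposure and 30 min ONE-Glo incubation.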
NPC1 promoter act – NPC1 promoter activation; Huh7 NPC1 promoter luciferase reporter, 24 h; AID 485313; 320,000 tested, 2.4% active; Potency, µM (highest dose often 9.22 µM), for the others: at the top dose activation, usual class: activators; also: % of control where 0% means no effect; nearly all actives have a fitted effect of over 60% in size
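Quantitative HTS used a cell-based reporter: Huh7 cells stably bearing the NPC1 promoter upstream of luciferase were treated with compounds for 24 h, and promoter activation was read as luminescence.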
SMN2 splice up – increases expression of the SMN2 splice variant; Potency, µM (doses to about 46.1 µM), inactives show top-dose activity change, positive = activation, most hits filed as activators; 210,000 tested, 2.8% active; HEK293 SMN2-luciferase splicing reporter, luminescence, 30-36 h; also: % of control where 0% means no effect; nearly all actives have a fitted effect of over 55% in size
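qHTS luciferase splicing reporter: luminescence rises when SMN2 exon 7 is included in transfected HEK293 cells. Compound exposure lasted 30-36 h at 37C, with 4.5 mM final sodium butyrate as control, followed by a ONE-Glo read.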
FLuc counter – counter-screen for miR-21 project: firefly luciferase inhibitors or activators; purified FLuc, Km substrates, luminescence inhibition; 360,000 tested, 6.9% active; P08659; Potency, µM (top dose mostly 57.5 µM), without a hit: top-dose activity change, negative = inhibition, most hits filed as inhibitors;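 also: plate controls were vehicle for no effect and reference inhibitor for full effect; nearly all actives have a fitted effect of over 55% in size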
Target sequence (P08659 whole entry, looked up): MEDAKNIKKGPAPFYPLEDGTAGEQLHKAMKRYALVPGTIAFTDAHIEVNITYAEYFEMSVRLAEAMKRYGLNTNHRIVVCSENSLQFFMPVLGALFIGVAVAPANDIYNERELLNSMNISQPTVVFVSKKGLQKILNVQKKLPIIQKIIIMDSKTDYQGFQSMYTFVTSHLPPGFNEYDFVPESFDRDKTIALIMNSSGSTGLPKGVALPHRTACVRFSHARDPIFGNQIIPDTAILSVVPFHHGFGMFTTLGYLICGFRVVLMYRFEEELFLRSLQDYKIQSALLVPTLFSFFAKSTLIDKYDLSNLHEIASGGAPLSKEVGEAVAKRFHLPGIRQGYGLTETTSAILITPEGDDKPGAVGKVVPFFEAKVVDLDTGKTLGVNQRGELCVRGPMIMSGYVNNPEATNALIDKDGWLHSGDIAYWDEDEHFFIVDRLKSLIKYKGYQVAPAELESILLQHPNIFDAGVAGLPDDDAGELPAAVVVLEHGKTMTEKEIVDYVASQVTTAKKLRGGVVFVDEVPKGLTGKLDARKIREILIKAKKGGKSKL
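Biochemical qHTS of compounds, final roughly 60 µM downward over six points, against 10 nM purified firefly luciferase using Km concentrations of substrates (10 uM D-luciferin, 10 uM ATP) in Tris acetate pH 7.5 buffer; luminescence output.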
ELG1 repair inh – blocks ELG1-dependent DNA repair in HEK293T cells | AID 504467 | HEK293T ELG1-luciferase reporter, luminescence, 16 h; DNA damage induced by 5-fluorouridine | Potency, µM (series often up to 46.1 µM), for the others: top-dose activity change, negative = inhibition, actives largely listed as inhibitors | 330,000 tested, 2.3% active; also: % is scaled to controls: 0 for no effect and ±100 for the full control effect; nearly all actives have a fitted effect of over 55% in size
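5-Fluorouridine DNA damage + compound/DMSO, 2,000 cells/well, 16 h, 37 °C/5% CO2. ONE-Glo, 30 min RT, luminescence. Readout = decrease in reporter signal.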
Numbers without * were called inactive; ? = inconclusive; . = not tested or not shown; [ ] = another dose, or the depositor's remark. This is a sample that favours compounds with a hit; in the whole collection about 9.3% have one here. Calls follow the shape of the dose curve; as a rule, active = well fitted curve in the direction sought with a large enough effect; inconclusive = small, poorly fitted or top-dose-only effect, or another doubt; inactive = no such curve, though single readings can be large; an effect the other way counts as inactive or inconclusive. Potency is read from the fitted curve at half-maximal effect.

SMILES	Rab9 prom act	ELG1 genotox	NPC1 promoter act	SMN2 splice up	FLuc counter	ELG1 repair inh
O=C(CCN1CCc2ccccc2C1)c1ccc2c(c1)OCCO2	2%	-1%	12%	-5%	?	2%
O=C(Nc1ccc2c(c1)OCCO2)c1ccccn1	0.32µM*	1µM*	0.79µM*	1.3µM*	0.85µM*	?
Cc1ccc(CNC(=O)CSc2nc3ccsc3c(=O)n2Cc2ccccc2F)cc1	.	.	.	.	0%	.
Cc1ccc(-c2cc(C(=O)Nc3c(C#N)cnn3C)no2)cc1	27%	13%	15%	?	6.7µM*	?
COc1ccc(CN(C(=O)Cn2nnc(-c3ccc(C)o3)n2)C(C(=O)NCC2CCCO2)c2ccco2)cc1 (stereo unspecified)	?	?	?	.	0.19µM*	?
COCCC1CCCCN1C(=O)c1ccc2nc(Cc3ccccc3F)oc2c1 (stereo unspecified)	2.8µM*	10µM*	1.8µM*	.	8.5µM*	?
Cc1cccc(N/C=C/C(=O)c2cccs2)c1C	?	1.8µM*	29%	2µM*	0.34µM*	?
COc1cc2nc(CN3CCN(S(=O)(=O)c4ccccc4C(F)(F)F)CC3)[nH]c(=O)c2cc1OC	.	-7%	.	.	.	?
C/C=C/C(=O)OCC(=O)Nc1nc2ccc(C)cc2s1	?	?	24%	17%	21µM*	?
CCOC(=O)Nc1sc(C)c(C)c1C(=O)OCC	-5%	0%	-1%	-6%	0%	-2%
C=CCn1c(C)cc(C(=O)CSc2nnc(NC(C)C)s2)c1C	15%	1%	27%	10%	?	19%
C/C(=N\Nc1cccc(C(=O)O)c1)c1cc2ccccc2o1	2.2µM*	?	?	11µM*	11µM*	?
COc1ccc(C2NN=C(c3ccc(C)cc3)S2)cc1 (stereo unspecified)	0.63µM*	?	92%	.	1.2µM*	?
Cc1sc2ncn3ncnc3c2c1C	-8%	-35%	-3%	-5%	-1%	9.2µM*
O=C(CSc1nnc(-c2ccccn2)n1Cc1ccco1)c1ccc(-c2ccccc2)cc1	-2%	-4%	-19%	-13%	-4%	-23%
O=C(O)c1ccc(N/N=C/C=C/c2ccc([N+](=O)[O-])o2)cc1	16%	1%	-2%	.	17µM*	-1%
CCOc1ccc2nc(NC(=O)CN3CCC(n4nnc5cc(F)ccc54)CC3)sc2c1	-9%	-44%	0%	-73%	?	9.2µM*
O=C(Nc1cnn(Cc2ccc(F)cc2)c1)c1noc2c1CCCC2	4µM*	?	?	-10%	15µM*	0.41µM*
C/C(N)=C(/C#N)C(=O)CSc1nnc(Nc2c(C)cccc2C)s1	-3%	0%	-6%	1%	0%	0%
COCc1ccc(C(=O)Nc2ccccc2C(=O)NCc2cccnc2)cc1	1%	1%	-6%	.	?	6%
COc1ccc(C2=NNC(c3cccs3)=Nc3ccc(OC)cc32)cc1	10%	-4%	0%	15%	15µM*	?
COc1cc(C)c(Cl)cc1S(=O)(=O)N1CCSC1	-1%	0%	-6%	.	-3%	-8%
COc1ccc(C(CNc2ccc(S(=O)(=O)N3CCN(C)CC3)cc2[N+](=O)[O-])N(C)C)cc1 (stereo unspecified)	-3%	0%	-1%	.	3%	-3%
COc1ccc(CN(C(=O)c2snc(C(N)=O)c2N)C(C)C(=O)NCc2ccc(F)cc2)cc1 (stereo unspecified)	-8%	-4%	-1%	.	7%	-6%
O=C(Nc1ccc(F)c(Cl)c1)c1cc(S(=O)(=O)N2CCCc3ccccc32)ccc1F	.	.	.	.	12µM*	.
SMILES	Rab9 prom act	ELG1 genotox	NPC1 promoter act	SMN2 splice up	FLuc counter	ELG1 repair inh
Cc1ccc(-c2nn(-c3ccccc3)cc2C(=O)NCCCN2CCOCC2)cc1	5%	1%	9%	.	?	-1%
c1ccc(-c2n[nH]c(-c3ccccn3)n2)nc1	2.8µM*	6.5µM*	3.5µM*	11µM*	15µM*	?
Clc1ccc2nc(-c3ccc(Br)s3)cn2c1	?	0.41µM*	19%	0.71µM*	0.34µM*	?
CCCCOc1ccc(-c2[nH]ncc2C=O)cc1	8%	?	25%	.	?	?
CCC1CCCCN1S(=O)(=O)c1ccc(NC(=O)c2ccncc2)cc1 (stereo unspecified)	-24%	-11%	-26%	.	-2%	5.2µM*
CC(=O)O[C@H]1C(=O)[C@@]2(C)[C@H]([C@H](OC(=O)c3ccccc3)[C@]3(O)C[C@H](OC(=O)[C@H](O)[C@@H](NC(=O)c4ccccc4)c4ccccc4)C(C)=C1C3(C)C)[C@]1(OC(C)=O)CO[C@@H]1C[C@@H]2O	-26%	-17%	-31%	.	?	-2%
CC(C)(C)NC(=O)CSc1nc2ccc(Nc3nc(N4CCOCC4)nc(N4CCOCC4)n3)cc2s1	-12%	-18%	-4%	-49%	-16%	3.3µM*
O=C(N/N=C/c1ccc2c(c1)OCO2)c1cccs1	1.3µM*	7.3µM*	1.3µM*	13µM*	3.4µM*	?
Cc1cc(NC(=O)CSc2nc(C(C)C)nc3ccccc23)no1	2%	-5%	-3%	-59%	7%	15µM*
COc1cc(C(=O)Nc2ccc(C)c(S(=O)(=O)N(C)C)c2)ccc1OCC(=O)N1CCOCC1	29%	3%	13%	.	3µM*	?
CC12COC3(C(=O)Nc4ccccc4)CC1CCC32C (stereo unspecified)	0%	0%	-6%	.	-2%	-3%
CC1CCCN(c2ncnc3c2cnn3-c2ccc(F)cc2)C1 (stereo unspecified)	.	.	.	.	0.17µM*	.
CC(NC(=O)c1ccccc1NC(=O)c1ccncc1)c1ccccc1 (stereo unspecified)	-3%	1%	-3%	19%	-2%	-14%
COc1ccc(O)c(C(=O)c2coc(=N)c(C(=O)Nc3ccc(SC(F)F)cc3)c2)c1	-9%	-10%	-5%	-87%	?	16µM*
O=C(Nc1c(-c2ccccc2)nc2ccccn12)c1cccs1	2%	4%	-1%	-12%	-4%	2%
O=C(NCC1CC1)Nc1ccc(Cl)cc1	?	?	?	.	17µM*	?
O=C(c1ccccc1-c1nc(-c2ccccc2Cl)no1)N1CCOCC1	1%	2%	0%	.	3%	0%
C=CS(=O)(=O)N(Cc1ccc(Cl)c(Cl)c1)C[C@@H](O)CO	.	-10%	.	.	.	9.2µM*
Cc1ccc(C(=O)N/N=C\c2cccc(OC(=O)c3cccc(F)c3)c2)cn1	-1%	18%	4%	.	8.5µM*	-4%
